Screening data from PubChem BioAssay.
IDE cell activ: IDE (human) activation, cell-based; HEK cells, FAbeta-B cleavage, fluorescence polarization; 0% vehicle, 100% cell-free pure enzyme wells; P14735; activation, % at 5.96 µM; actives 0.073% (n = 340,000);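 active = activation above the mean of all tested compounds plus 3 SD, set per screening campaign, cut at about 17% in these data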
Target sequence (P14735 whole entry, looked up): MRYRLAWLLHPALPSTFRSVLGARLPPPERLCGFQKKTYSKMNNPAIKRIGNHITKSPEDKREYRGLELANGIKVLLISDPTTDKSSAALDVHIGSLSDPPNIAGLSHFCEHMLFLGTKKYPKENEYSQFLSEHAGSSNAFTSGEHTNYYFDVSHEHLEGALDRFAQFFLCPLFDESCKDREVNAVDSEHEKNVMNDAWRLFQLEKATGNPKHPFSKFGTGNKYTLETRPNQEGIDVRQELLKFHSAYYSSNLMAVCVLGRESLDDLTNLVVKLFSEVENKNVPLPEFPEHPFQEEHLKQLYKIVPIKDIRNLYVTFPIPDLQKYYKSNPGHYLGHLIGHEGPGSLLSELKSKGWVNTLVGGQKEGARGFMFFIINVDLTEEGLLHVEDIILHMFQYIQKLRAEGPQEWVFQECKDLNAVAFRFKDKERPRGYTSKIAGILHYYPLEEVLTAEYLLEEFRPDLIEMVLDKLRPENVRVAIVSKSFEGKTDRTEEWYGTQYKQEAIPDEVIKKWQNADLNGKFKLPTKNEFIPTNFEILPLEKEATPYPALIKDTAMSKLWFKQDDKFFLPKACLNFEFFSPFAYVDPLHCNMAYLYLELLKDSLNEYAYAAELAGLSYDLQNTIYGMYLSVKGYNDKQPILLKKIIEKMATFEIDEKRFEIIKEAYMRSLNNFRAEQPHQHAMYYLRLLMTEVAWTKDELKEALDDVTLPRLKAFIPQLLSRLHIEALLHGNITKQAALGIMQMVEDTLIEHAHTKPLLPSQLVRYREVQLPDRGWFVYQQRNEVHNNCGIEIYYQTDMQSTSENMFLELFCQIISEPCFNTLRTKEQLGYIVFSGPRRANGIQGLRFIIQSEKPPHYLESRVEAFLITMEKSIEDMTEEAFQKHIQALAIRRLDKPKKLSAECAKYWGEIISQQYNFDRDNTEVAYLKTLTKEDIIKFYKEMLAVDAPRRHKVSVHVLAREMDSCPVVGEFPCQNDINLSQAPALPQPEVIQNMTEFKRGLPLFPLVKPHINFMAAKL
Cardiac RTF inh: cardiac RTF calcium desensitization; P19429+P45379; IANBD-labeled cardiac RTF, Ca2+ fluorescence; inhibition, % at 7.15 µM; actives 0.12% (n = 340,000); AID 493244;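 active = inhibition above the mean inhibition of all tested compounds plus 3 SD, cut at about 17% in these data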;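 also: assay run at fixed EC70 calcium of 1.6 mM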
RTF Ca sens act: cardiac RTF calcium sensitization; P19429+P45379; IANBD-labeled TnC RTF fluorescence at EC20 calcium; 0% EC20 calcium, 100% full calcium; activation, % at 7.2 µM; actives 0.24% (n = 340,000);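 active = activation above the mean over all tested compounds plus 3 SD, cut at about 30% in these data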;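 also: rise in fluorescence read as greater calcium sensitivity of cardiac thin filaments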
CRFBP-R2 agonist: agonists of human CRF-binding protein/CRF-R2 receptor complex | actives 0.46% (n = 350,000) | HEK293 CRF-R2/CRF-BP, calcium dye fluorescence (FLIPR); percent of saturating CRF peptide response | AID 588473 | activation, % at 13.2 µM;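 active = activation of at least 50%, plus an integration ratio under a set limit after plate pattern correction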;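 also: plate controls were neutral control wells without compound for no effect and CRF at EC100 for full effect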
IDE inh: inhibits human insulin-degrading enzyme in HEK cells; actives 0.41% (n = 320,000); P14735; FAbetaB cleavage, fluorescence polarization; inhibition, % at 5.59 µM; AID 434962;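 active = percent inhibition above the average of all tested compounds plus 3 SD, set per screening campaign, cut at about 16% in these data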;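 also: IDE supplied by intact live HEK cells; FP after avidin binding of uncleaved biotin substrate so inhibition keeps polarization high; 0% = DMSO wells and 100% = 60 µM reference IDE inhibitor Ii1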
CRFR2-BP antag: CRF-BP/CRF-R2 complex antagonism | HEK293 CRF-R2/CRF-BP, CRF-induced calcium fluorescence | inhibition, % at 11.8 µM | actives 0.59% (n = 350,000);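 active = inhibition of the ligand-induced calcium signal above about 50% at the single tested concentration, limit read from the data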
IDE cell inh cf: confirmation of human insulin-degrading enzyme inhibitors in cells; inhibition, % at 5.59 µM; HEK cells, FAbetaB cleavage, fluorescence polarization; shares compounds with IDE inh; actives 51% (n = 1,200);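 active = mean inhibition across triplicate wells above the cutoff set by the earlier primary insulin-degrading enzyme screen, cut at about 16% in these data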;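 also: 0% = DMSO wells and 100% = 60 µM reference IDE inhibitor Ii1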
HEK293 tox: counter-screen for IDE inhibitors: cytotoxicity in HEK cells; shares compounds with IDE inh; actives 28% (n = 1,200); HEK293 cytotoxicity, ATP luminescence; inhibition, % at 5.59 µM; in the data active = inhibition above about 22%;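 also: 0% = vehicle wells and 100% = reference cytotoxic drug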
Starred values were filed as active, the others as inactive. Hits are enriched below; roughly 1.5% of the tested compounds scored in any of these assays.

How did CCOC(=O)CSC1=C(C#N)C(c2ccc(F)cc2)C(C(C)=O)=C(C)N1 (centres undefined) do in these assays?
IDE cell activ: 2; Cardiac RTF inh: -10; RTF Ca sens act: -5; CRFBP-R2 agonist: 0; IDE inh: 1; CRFR2-BP antag: 5

Results for Cc1ccc(S(=O)(=O)N2CCN(C(=O)CCc3c[nH]c4ccccc34)CC2)c(C)c1 ?
IDE cell activ: -1; Cardiac RTF inh: -1; RTF Ca sens act: -2; CRFBP-R2 agonist: 1; IDE inh: 5; CRFR2-BP antag: -4

Results for Cc1cc(=O)oc2c3c(cc(OCC(=O)NCc4ccncc4)c12)OC(C)(C)CC3 ?
IDE cell activ: -19; Cardiac RTF inh: 4; RTF Ca sens act: 5; CRFBP-R2 agonist: 0; IDE inh: 22*; CRFR2-BP antag: 16; IDE cell inh cf: 13; HEK293 tox: 24*

How did COc1ccc(C(=O)Nc2cc(C(C)=O)c(C)oc2=O)cc1 do in these assays?
IDE cell activ: 3; Cardiac RTF inh: -11; RTF Ca sens act: 0; CRFBP-R2 agonist: 0; IDE inh: 1; CRFR2-BP antag: -47

Results for O=C(Nc1ccc(C(=O)OC[C@@H]2CCCN3CCCC[C@H]23)cc1)c1cccc(Br)c1 ?
IDE cell activ: -14; Cardiac RTF inh: -5; RTF Ca sens act: 0; CRFBP-R2 agonist: 0; IDE inh: 32*; CRFR2-BP antag: -27; IDE cell inh cf: 6; HEK293 tox: 10

Results for COc1cccc(CNC(=O)Nc2cccs2)c1 ?
IDE cell activ: 1; Cardiac RTF inh: -2; RTF Ca sens act: 2; CRFBP-R2 agonist: -4; IDE inh: 6; CRFR2-BP antag: 4

Results for O=C(N/N=C/c1cc(Br)cc(Br)c1O)c1cccc(N2CCCC2=O)c1 ?
IDE cell activ: 5; Cardiac RTF inh: -4; RTF Ca sens act: 4; CRFBP-R2 agonist: 7; IDE inh: 0; CRFR2-BP antag: -3

Results for COc1ccc([C@@H]2C[C@H]3CN(c4ccccc4)C(=O)[C@]34CCCN24)c(OC)c1OC ?
IDE cell activ: -13; Cardiac RTF inh: -2; RTF Ca sens act: 1; CRFBP-R2 agonist: 2; IDE inh: 22*; CRFR2-BP antag: -10; IDE cell inh cf: 8; HEK293 tox: 14

Results for COc1ccc(Cn2c(SCc3ccc(C)cc3)nc3cc(OC)c(OC)cc3c2=N)cc1Cl ?
IDE cell activ: 20*; Cardiac RTF inh: 3; RTF Ca sens act: -2; CRFBP-R2 agonist: 0; IDE inh: 1; CRFR2-BP antag: -1

How did O=c1c2c([N+](=O)[O-])cc([N+](=O)[O-])cc2sn1Cc1ccccc1 do in these assays?
IDE cell activ: -32; Cardiac RTF inh: -6; RTF Ca sens act: -6; CRFBP-R2 agonist: -1; IDE inh: 84*; CRFR2-BP antag: 1; IDE cell inh cf: 24*; HEK293 tox: 92*

What do the screens show for `CCN1CCN(C(=O)c2cc3ccc(OC)cc3[nH]2)CC1`?
IDE cell activ: -1; Cardiac RTF inh: -4; RTF Ca sens act: 4; CRFBP-R2 agonist: 6; IDE inh: 5; CRFR2-BP antag: 17

What do the screens show for `CCOC(=O)c1cccc(S(=O)(=O)N2CCCC2)c1`?
IDE cell activ: -1; Cardiac RTF inh: -5; RTF Ca sens act: 7; CRFBP-R2 agonist: 2; IDE inh: 3; CRFR2-BP antag: -11

What do the screens show for `Cc1ccc(S(=O)c2ccc([N+](=O)[O-])c3nonc23)cc1` (centres undefined)?
CRFBP-R2 agonist: 33; CRFR2-BP antag: -39

Results for CC(C)CN(C(=O)COc1ccccc1C(=O)NCc1ccccc1)C1CCS(=O)(=O)C1 (centres undefined) ?
CRFBP-R2 agonist: 0; CRFR2-BP antag: -11

Results for COCCC(=O)N1CCC(Oc2ccc(C(=O)NC(C)CCn3cccn3)cc2)CC1 (centres undefined) ?
IDE cell activ: 4; Cardiac RTF inh: 5; RTF Ca sens act: -3; CRFBP-R2 agonist: 0; CRFR2-BP antag: 7

How did CC(C)Oc1ccc(C(=O)NN2C(=O)NC3(CCCCC3)C2=O)cc1 do in these assays?
IDE cell activ: 2; Cardiac RTF inh: 0; RTF Ca sens act: -4; CRFBP-R2 agonist: 0; IDE inh: 4; CRFR2-BP antag: -5

What do the screens show for `CC(OC(=O)c1cccc(-n2cnnn2)c1)C(=O)Nc1ccc(N(C)C)cc1` (centres undefined)?
IDE cell activ: 1; Cardiac RTF inh: -5; RTF Ca sens act: -4; CRFBP-R2 agonist: 0; IDE inh: 2; CRFR2-BP antag: 6

Results for Cc1ccc2c(CC(=O)Nc3ccc(N4CCN(C)CC4)cc3C)coc2c1 ?
IDE cell activ: 0; Cardiac RTF inh: -7; RTF Ca sens act: 1; CRFBP-R2 agonist: -1; IDE inh: -4; CRFR2-BP antag: 6

How did COc1cc(/C=C(\C#N)c2[nH]nc(N)c2C#N)cc(OC)c1O do in these assays?
IDE cell activ: -73; Cardiac RTF inh: -12; RTF Ca sens act: 0; CRFBP-R2 agonist: 18; IDE inh: 84*; CRFR2-BP antag: -22; IDE cell inh cf: 166*; HEK293 tox: 9

How did CC(C)C[C@H]1CNC(=S)N1CC1CCN(CCCC2CCCC2)CC1 do in these assays?
IDE cell activ: 5; Cardiac RTF inh: -2; RTF Ca sens act: -3; CRFBP-R2 agonist: 0; CRFR2-BP antag: -1

What do the screens show for `Fc1ccc2[nH]c3c(N4CCc5ccccc5C4)ncnc3c2c1`?
CRFBP-R2 agonist: 0; IDE inh: 29*; CRFR2-BP antag: -3; IDE cell inh cf: 12; HEK293 tox: 77*

What do the screens show for `Cc1ccc(N(CC(=O)NC2CCCC2)C(=O)CNC(=O)c2cccs2)cc1C`?
IDE cell activ: 4; Cardiac RTF inh: -27; RTF Ca sens act: 2; CRFBP-R2 agonist: 5; IDE inh: -3; CRFR2-BP antag: 7

Results for Cc1c(NC(=S)NC(=O)c2sc3ccccc3c2Cl)cccc1C(=O)O ?
IDE cell activ: 5; Cardiac RTF inh: -17; RTF Ca sens act: -2; CRFBP-R2 agonist: 0; IDE inh: -3; CRFR2-BP antag: 23

Results for COc1ccc(OCc2cc(C(=O)N3CCSCC3)no2)c(Cl)c1 ?
IDE cell activ: -15; Cardiac RTF inh: -2; RTF Ca sens act: 1; CRFBP-R2 agonist: -3; IDE inh: 18*; CRFR2-BP antag: 5; IDE cell inh cf: 11; HEK293 tox: 12
